Pol kappa inh: DNA polymerase kappa (human) inhibition; purified Pol kappa, fluorescent DNA synthesis assay, 10 min; AID 588579; hit rate 0.53% among 400,000; Potency, µM (top dose mostly 107 µM), usual class: inhibitors; Q9UBT6
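Fluorescent qHTS in 1536-well format: enzyme (10 nM) and compound sat 15 min at room temperature before 50 nM substrate (final) was added. Signal taken at 0 and 10 min; no-enzyme buffer wells were negative controls.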
POLH inh: DNA polymerase eta (human) inhibition; Q9Y253; recombinant Pol eta, fluorescent DNA replication assay; Potency, µM (titrated, usually from 114 µM), hits mostly inhibitors; hit rate 1.2% among 390,000; AID 588591
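Fluorescent replication assay: 50 nM final substrate added after a 15 min room-temperature compound preincubation with 10 nM enzyme. Signal taken at 0 min and again at 10 min.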
FEN1 inh: inhibitors of human flap endonuclease 1 | Recombinant FEN1 flap cleavage, fluorescence, 15 min | Potency, µM (highest dose often 114 µM), most hits filed as inhibitors | hit rate 0.35% among 390,000 | AID 588795; further: nearly all actives have a fitted effect of over 65% in size
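Steps: FEN1 (10 nM) dispensed; compound added by pin tool; 15 min at room temperature; substrate added to 50 nM final; reads at 0 min and 15 min; data normalized and fitted (four-parameter Hill).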
Pol iota inh: DNA polymerase iota (human) inhibition. Pol iota fluorescent replication assay, 10 min. AID 588590. Q9UNA4. hit rate 1% among 390,000. Potency, µM (top dose mostly 115 µM), most hits filed as inhibitors
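Pol iota at 10 nM preincubated 15 min with compounds at room temperature; reaction started with fluorescent substrate, 50 nM final. Fluorescence read kinetically at 0 and 10 min; buffer-only wells as negative control.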
TDP1 inh: blocks human tyrosyl-DNA phosphodiesterase 1. Q9NUW8. hit rate 0.28% among 350,000. recombinant TDP1, AlphaScreen DNA substrate cleavage. AID 485290. Potency, µM (top dose mostly 130 µM), hits mostly inhibitors; further: nearly all actives have a fitted effect of over 40% in size
Target sequence (Q9NUW8 whole entry, looked up): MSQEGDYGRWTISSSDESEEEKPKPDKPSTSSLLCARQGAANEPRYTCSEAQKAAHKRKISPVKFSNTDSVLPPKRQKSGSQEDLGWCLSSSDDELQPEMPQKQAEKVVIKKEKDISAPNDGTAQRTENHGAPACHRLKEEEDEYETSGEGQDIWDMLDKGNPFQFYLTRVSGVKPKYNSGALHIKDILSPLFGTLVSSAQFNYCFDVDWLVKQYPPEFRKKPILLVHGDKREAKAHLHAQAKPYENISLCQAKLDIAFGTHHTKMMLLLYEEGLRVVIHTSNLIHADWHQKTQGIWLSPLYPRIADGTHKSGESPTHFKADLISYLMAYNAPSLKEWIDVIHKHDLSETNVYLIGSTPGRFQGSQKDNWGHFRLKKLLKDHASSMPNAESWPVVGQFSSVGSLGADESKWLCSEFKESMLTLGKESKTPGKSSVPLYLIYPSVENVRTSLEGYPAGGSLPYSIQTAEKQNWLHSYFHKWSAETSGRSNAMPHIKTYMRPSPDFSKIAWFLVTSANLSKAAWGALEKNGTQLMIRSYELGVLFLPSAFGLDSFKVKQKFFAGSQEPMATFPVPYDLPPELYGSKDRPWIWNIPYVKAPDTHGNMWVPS
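Recombinant human Tdp1 (E. coli-expressed, 1 nM final) preincubated with compounds 15 min at room temperature, then 5'-biotin/3'-phosphotyrosine-FITC DNA substrate (15 nM final) added for 5 min. AlphaScreen beads (10 ug/ml final) added 10 min; cleavage lowers signal.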
POLB inh: DNA polymerase beta (human) inhibition; Pol beta primer extension/strand displacement, fluorescence kinetic; hit rate 1.3% among 340,000; P06746; Potency, µM (doses to about 114 µM), most hits filed as inhibitors; AID 485314
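Reaction started by 50 nM substrate onto compound-treated Pol beta (10 nM, 15 min preincubation, room temperature); plates read at 0 min and 10 min. Normalized concentration-effect data fitted by four-parameter Hill equation.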
Hits are given with their value; . = inactive; ? = inconclusive; / = no result given; ! = not active in a repeat; [ ] = dose if it differs, or a comment. Shown are actives, neighbours in structure and some others; about 2.4% of the full set was active somewhere. The call rests on the fitted dose curve; in most records, active means well fitted curve in the direction sought with a large enough effect; inconclusive means small, poorly fitted or top-dose-only effect, or another doubt; inactive means no such curve, though single readings can be large; an effect the other way counts as inactive or inconclusive.

SMILES	Pol kappa inh	POLH inh	FEN1 inh	Pol iota inh	TDP1 inh	POLB inh
O=C(NC1CCSC1=O)c1ccccc1 (stereo unspecified)	.	.	.	.	.	.
CNC(=O)c1ccc2nc(-c3ccccc3)c(-c3ccccc3)nc2c1	.	/	.	.	.	/
Cc1nc(SCC(=O)NCc2ccco2)c2c(C)c(C)sc2n1	.	.	.	.	.	.
N#Cc1cccc(NC(=O)CCNS(=O)(=O)c2ccc3c(c2)CCN3C(=O)C2CC2)c1	.	.	.	.	.	.
Cc1ccc(-c2nnc(SCC(=O)NC(C)(C)C)nc2-c2ccc(C)cc2)cc1	.	.	.	.	.	?
CCC(Sc1nc(-c2cccc(OC)c2)c(C#N)c(=O)[nH]1)C(=O)Nc1nnc(C(C)C)s1 (stereo unspecified)	.	.	.	?	.	.
Cc1cc(C)nc(Nc2nc3ccccc3o2)n1	.	.	.	.	/	.
NC(=O)CN1C(=O)NC(c2ccccc2)(c2ccccc2)C1=O	.	.	.	.	44.7µM	.
O=C(/C=C/c1ccc(F)cc1)NCc1ccco1	.	?	.	?	.	56µM
Cc1ccc(-c2nn(-c3ccccc3)cc2C(=O)O)o1	/	/	/	/	?	16µM
Cc1cc(C)cc(C(=O)N/N=C/c2ccoc2)c1	.	.	.	?	.	.
COCCN(CC(=O)Nc1cccc(C)c1C)C(=O)c1ccc(S(=O)(=O)N2CCOCC2)cc1	.	.	.	.	.	/
CCOc1ccc(CCNC(=O)c2cccc(Nc3nc4ccccc4nc3-n3nc(C)cc3C)c2)cc1OCC	.	.	.	.	.	.
CCCCCCCCCCCCCCCC(=O)N[C@@H](COP(=O)(O)O)C(=O)O	27µM!	/	/	/	.	/
O=S1(=O)N=C(Oc2cccc(C(F)(F)F)c2)c2ccccc21	/	/	/	/	.	/
COc1ccccc1/C=C/C=C1N=C(/C=C/c2ccc(Cl)cc2)OC/1=O	.	.	.	.	.	?
COc1ccc2nc(N3CCCCC3)c(/C=C3\SC(=S)NC3=O)cc2c1	.	35µM	.	.	/	.
NS(=O)(=O)c1ccc(-c2ccc(C=C3C(=O)c4ccccc4C3=O)o2)cc1	.	.	.	?	/	.
COc1cccc(NS(=O)(=O)c2ccc3c(c2)CCC(=O)N3)c1	/	/	/	/	.	/
O=C(/C=C/c1ccc(Br)cc1)NC(=O)c1ccccc1O	.	.	.	.	.	32µM
O=C(O)CN1C(=O)/C(=C\c2ccccc2OCc2ccc(Cl)cc2Cl)SC1=S	.	45µM	.	?	.	20µM
O=C(/C=C/c1ccc(O)c(O)c1)c1ccc(O)cc1O	21µM	/	/	/	.	/
Cc1ccc(S(=O)(=O)Cc2ccc(C(=O)N3CCN(c4cc(C)ccc4C)CC3)o2)cc1	.	.	.	?	.	40µM
CC(=C\c1ccco1)/C=C1/SC(=S)N(CC(=O)O)C1=O	?	40µM	.	?	/	20µM
COCCCN1CN=C(NS(=O)(=O)c2ccc(NC(C)=O)cc2)NC1	.	.	.	.	.	.
SMILES	Pol kappa inh	POLH inh	FEN1 inh	Pol iota inh	TDP1 inh	POLB inh
NC(=O)C[C@@H]1NC(=O)[C@H](CCC(=O)O)NC(=O)c2cc([N+](=O)[O-])cc(I)c2OCC[C@@H](C(N)=O)NC1=O	?	35.5µM	.	.	.	.
C[C@@H]1NC(=O)c2cc([N+](=O)[O-])cc(I)c2NCCCC[C@@H](C(N)=O)NC(=O)[C@H](CCC(=O)O)NC1=O	?	22.4µM	.	39.8µM	.	.
COc1ccc(NC(=O)NNC(=O)COc2ccc([N+](=O)[O-])c(C)c2)cc1OC	.	.	.	.	.	50µM
CCCOC(=O)CSC1=C(C#N)C(c2ccccc2OCC)C(C#N)C(=O)N1 (stereo unspecified)	.	.	.	?	.	?
O=C(Nc1ccc(F)cc1F)c1noc2c1CCC2	.	20µM	.	18µM	/	22µM
CCOC(=O)c1c(S(=O)(=O)NCC(=O)N(C)c2ccc(C)cc2)c(C)n(C)c1C	.	44.7µM	.	.	.	.
O=C(NCc1ccco1)c1c(F)c(F)c(F)c(C(=O)NCc2ccco2)c1F	?	45µM	.	.	.	?
COc1ccc(/C=C2\SC(N)=NC2=O)cc1Br	.	?	.	?	/	40µM
O=C(COc1ccc(Cl)cc1)Nc1sc2c(c1C(=O)Nc1cccc(Cl)c1)CCCC2	.	.	?	.	.[12.3 µM]	.
